The target of test [1] is BDNF/NT-3 growth factors receptor (Homo sapiens) (UniProt Q16620). To be noted: at 10 µM.
Test [2] deals with T1, Tyrosine-protein kinase TXK (Homo sapiens) (UniProt P42681).
T1 sequence (whole entry): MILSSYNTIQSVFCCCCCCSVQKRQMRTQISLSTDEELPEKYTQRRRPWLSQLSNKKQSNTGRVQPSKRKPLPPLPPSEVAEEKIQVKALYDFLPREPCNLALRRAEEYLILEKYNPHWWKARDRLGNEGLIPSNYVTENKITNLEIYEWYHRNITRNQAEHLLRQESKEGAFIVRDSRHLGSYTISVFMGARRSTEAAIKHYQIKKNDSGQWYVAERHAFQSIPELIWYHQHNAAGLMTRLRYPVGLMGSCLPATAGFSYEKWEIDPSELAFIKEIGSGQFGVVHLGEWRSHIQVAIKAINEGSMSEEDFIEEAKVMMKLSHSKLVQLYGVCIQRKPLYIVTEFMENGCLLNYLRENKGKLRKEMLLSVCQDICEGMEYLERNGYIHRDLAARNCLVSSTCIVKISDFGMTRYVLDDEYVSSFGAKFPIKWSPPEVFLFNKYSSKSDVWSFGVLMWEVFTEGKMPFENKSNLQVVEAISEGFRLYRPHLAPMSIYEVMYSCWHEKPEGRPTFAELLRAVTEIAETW
Conditions: at 1 µM.

The target in test [3] is T1, Tyrosine-protein kinase TXK (Homo sapiens). To be noted: at 10 µM.
Test [4] has as its target T2, Serine/threonine-protein kinase ULK2 (Homo sapiens) (UniProt Q8IYT8).
T2 sequence (whole entry): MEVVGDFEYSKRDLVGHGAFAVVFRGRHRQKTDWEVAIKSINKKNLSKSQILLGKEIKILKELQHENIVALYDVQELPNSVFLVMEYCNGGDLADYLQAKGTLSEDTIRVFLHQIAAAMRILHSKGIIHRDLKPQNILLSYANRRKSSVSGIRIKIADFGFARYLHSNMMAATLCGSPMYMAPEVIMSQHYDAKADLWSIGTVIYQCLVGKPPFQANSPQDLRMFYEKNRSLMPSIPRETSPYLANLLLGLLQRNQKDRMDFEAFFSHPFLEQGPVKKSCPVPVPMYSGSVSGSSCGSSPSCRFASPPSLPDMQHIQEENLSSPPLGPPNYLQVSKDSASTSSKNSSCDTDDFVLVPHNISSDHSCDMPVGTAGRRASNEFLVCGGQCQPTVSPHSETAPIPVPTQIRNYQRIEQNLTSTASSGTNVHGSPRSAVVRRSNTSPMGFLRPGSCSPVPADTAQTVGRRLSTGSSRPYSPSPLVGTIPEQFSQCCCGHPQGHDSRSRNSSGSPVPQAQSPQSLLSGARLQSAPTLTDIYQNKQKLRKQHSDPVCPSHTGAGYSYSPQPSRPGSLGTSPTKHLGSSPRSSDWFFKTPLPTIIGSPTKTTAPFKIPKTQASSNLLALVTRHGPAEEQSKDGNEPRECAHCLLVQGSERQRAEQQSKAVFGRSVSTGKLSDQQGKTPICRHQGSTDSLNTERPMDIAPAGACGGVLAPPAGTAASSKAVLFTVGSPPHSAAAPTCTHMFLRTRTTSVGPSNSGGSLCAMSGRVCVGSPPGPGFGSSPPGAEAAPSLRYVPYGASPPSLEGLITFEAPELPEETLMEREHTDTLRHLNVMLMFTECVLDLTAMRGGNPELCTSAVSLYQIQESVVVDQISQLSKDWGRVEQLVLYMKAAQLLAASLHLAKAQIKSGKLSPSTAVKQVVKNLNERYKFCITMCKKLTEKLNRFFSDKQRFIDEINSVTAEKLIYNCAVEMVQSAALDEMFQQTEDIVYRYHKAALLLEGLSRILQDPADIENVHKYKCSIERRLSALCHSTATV
To be noted: at 1 µM.

In test [5] the target is T2, Serine/threonine-protein kinase ULK2 (Homo sapiens). Conditions: at 10 µM.
Test [6] addresses T3, Serine/threonine-protein kinase ULK3 (Homo sapiens) (UniProt Q6PHR2).
T3 sequence (whole entry): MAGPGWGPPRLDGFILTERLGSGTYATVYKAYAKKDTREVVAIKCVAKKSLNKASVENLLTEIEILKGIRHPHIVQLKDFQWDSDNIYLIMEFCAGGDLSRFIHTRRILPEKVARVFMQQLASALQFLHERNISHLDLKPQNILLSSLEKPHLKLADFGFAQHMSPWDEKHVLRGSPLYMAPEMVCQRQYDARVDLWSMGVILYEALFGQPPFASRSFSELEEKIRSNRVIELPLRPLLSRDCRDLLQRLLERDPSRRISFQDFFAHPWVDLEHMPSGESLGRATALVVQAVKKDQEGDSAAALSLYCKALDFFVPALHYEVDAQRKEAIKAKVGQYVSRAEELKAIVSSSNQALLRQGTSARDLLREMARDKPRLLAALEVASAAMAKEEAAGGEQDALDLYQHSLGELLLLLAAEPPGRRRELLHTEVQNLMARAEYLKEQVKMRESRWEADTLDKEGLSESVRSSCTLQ
To be noted: at 1 µM.

For test [7], the target named is T3, Serine/threonine-protein kinase ULK3 (Homo sapiens). Conditions: at 10 µM.
In test [8] the target is Serine/threonine-protein kinase VRK2 (Homo sapiens) (UniProt Q86Y07). To be noted: at 1 µM.
For test [9] the target is unchanged. Conditions: at 10 µM.
The target in test [10] is Serine/threonine-protein kinase WNK2 (Homo sapiens) (UniProt Q9Y3S1). Conditions: at 1 µM.
Test [11] shares this target. Conditions: at 10 µM.
In test [12] the target is Serine/threonine-protein kinase WNK3 (Homo sapiens) (UniProt Q9BYP7). To be noted: at 1 µM.
Test [13] shares this target. To be noted: at 10 µM.
The target in test [14] is Tyrosine-protein kinase Yes (Homo sapiens) (UniProt P07947). Conditions: at 1 µM.
For test [15] the target is unchanged. To be noted: at 10 µM.
The target of test [16] is T4, Tyrosine-protein kinase ZAP-70 (Homo sapiens) (UniProt P43403).
T4 sequence (whole entry): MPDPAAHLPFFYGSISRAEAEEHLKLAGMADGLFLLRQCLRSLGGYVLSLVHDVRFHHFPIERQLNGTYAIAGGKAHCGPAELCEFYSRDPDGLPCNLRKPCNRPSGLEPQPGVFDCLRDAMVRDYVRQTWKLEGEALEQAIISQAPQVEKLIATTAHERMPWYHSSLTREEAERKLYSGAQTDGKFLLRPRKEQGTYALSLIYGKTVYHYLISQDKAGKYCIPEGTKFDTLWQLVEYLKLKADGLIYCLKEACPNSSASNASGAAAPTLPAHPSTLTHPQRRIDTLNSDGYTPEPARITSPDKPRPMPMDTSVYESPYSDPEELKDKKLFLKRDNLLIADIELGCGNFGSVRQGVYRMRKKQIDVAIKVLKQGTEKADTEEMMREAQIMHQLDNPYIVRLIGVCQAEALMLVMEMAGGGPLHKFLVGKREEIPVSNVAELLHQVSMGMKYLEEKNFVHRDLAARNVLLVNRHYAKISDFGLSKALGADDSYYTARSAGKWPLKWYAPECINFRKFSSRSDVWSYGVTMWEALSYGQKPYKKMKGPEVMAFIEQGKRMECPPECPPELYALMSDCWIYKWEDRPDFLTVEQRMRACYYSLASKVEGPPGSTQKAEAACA
To be noted: at 1 µM.

Test [17] has as its target Death-associated protein kinase 3 (Homo sapiens) (UniProt O43293). Conditions: at 1 µM.
The target is the same in test [18]. Conditions: at 10 µM.
The target in test [19] is RAF proto-oncogene serine/threonine-protein kinase (Homo sapiens) (UniProt P04049). Conditions: at 1 µM.
Test [20] has the same target. To be noted: at 10 µM.

Consider six compounds from ChEMBL document CHEMBL2218924, “A broad activity screen in support of a chemogenomic map for kinase signalling research and drug discovery” (Biochem J, 2013).

The structures appear in SMILES notation.

Serine/threonine-protein kinase VRK2 (Homo sapiens), sequence (Q86Y07 whole entry): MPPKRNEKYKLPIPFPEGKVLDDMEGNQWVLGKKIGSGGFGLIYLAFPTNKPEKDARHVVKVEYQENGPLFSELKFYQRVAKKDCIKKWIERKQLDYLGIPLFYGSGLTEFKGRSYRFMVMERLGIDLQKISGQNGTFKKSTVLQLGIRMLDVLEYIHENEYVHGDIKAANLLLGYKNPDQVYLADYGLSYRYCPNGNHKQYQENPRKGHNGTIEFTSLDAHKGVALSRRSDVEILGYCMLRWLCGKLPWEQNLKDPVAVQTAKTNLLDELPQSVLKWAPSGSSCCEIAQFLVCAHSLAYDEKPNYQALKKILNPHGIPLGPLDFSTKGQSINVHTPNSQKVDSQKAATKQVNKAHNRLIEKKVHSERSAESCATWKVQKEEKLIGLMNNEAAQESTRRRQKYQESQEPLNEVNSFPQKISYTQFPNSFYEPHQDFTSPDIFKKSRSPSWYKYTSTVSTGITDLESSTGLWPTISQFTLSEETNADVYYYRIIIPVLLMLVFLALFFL
Death-associated protein kinase 3 (Homo sapiens), sequence (O43293 whole entry, looked up): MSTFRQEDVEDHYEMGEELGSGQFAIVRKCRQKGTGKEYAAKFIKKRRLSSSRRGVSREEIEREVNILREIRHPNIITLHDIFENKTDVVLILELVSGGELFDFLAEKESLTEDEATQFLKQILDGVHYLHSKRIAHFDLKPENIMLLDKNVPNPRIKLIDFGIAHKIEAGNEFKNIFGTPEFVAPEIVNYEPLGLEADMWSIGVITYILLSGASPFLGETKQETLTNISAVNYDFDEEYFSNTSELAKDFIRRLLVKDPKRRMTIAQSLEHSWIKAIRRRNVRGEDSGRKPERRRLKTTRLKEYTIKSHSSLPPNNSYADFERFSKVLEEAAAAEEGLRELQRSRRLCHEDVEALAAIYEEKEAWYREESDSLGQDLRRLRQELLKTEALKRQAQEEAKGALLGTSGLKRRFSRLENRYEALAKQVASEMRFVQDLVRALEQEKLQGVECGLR
Serine/threonine-protein kinase WNK3 (Homo sapiens), sequence (Q9BYP7 whole entry): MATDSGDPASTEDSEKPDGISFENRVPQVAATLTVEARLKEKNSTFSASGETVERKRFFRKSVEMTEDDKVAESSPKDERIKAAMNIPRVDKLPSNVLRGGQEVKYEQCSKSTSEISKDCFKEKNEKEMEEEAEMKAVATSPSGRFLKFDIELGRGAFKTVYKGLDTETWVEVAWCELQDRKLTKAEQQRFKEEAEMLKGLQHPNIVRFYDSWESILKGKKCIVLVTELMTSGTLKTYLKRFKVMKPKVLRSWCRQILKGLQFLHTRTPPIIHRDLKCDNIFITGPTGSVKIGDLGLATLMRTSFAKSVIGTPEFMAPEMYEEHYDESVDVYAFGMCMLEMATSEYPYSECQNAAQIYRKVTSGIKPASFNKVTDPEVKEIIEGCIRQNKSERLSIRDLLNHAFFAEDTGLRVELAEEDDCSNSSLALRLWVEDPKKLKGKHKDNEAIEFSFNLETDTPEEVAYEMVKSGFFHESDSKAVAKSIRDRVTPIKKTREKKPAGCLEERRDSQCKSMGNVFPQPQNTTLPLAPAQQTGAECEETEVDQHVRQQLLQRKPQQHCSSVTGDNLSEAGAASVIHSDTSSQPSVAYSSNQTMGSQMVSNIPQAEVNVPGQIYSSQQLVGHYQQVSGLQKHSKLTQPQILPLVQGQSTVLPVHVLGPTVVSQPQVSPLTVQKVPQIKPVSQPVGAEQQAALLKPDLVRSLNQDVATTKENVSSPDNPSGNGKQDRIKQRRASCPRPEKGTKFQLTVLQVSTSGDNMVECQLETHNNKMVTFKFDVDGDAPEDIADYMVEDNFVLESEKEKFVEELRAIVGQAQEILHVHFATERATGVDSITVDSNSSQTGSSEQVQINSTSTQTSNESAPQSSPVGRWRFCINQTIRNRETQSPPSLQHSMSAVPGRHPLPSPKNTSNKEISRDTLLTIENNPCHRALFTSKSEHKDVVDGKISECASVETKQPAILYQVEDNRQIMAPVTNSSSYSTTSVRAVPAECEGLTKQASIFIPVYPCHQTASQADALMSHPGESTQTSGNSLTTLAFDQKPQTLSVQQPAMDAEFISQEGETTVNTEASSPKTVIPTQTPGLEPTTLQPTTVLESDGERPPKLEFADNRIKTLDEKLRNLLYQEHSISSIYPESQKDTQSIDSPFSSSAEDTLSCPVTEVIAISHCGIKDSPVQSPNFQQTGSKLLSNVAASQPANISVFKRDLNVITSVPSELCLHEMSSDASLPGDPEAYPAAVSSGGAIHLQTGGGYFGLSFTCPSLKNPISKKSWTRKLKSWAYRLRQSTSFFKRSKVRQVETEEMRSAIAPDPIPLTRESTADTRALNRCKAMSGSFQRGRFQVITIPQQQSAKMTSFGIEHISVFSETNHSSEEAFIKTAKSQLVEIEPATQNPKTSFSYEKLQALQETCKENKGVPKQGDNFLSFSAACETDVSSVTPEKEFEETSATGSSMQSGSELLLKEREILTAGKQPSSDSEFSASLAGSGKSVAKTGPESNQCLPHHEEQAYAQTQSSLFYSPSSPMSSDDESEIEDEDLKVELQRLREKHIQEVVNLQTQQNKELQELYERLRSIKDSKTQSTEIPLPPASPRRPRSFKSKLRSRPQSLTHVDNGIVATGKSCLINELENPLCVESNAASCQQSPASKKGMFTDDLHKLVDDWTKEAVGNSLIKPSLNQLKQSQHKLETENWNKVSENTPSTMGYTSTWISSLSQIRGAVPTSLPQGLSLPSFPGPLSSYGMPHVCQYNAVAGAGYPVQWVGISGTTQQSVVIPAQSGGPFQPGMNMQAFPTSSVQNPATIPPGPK
RAF proto-oncogene serine/threonine-protein kinase (Homo sapiens), sequence (P04049 whole entry): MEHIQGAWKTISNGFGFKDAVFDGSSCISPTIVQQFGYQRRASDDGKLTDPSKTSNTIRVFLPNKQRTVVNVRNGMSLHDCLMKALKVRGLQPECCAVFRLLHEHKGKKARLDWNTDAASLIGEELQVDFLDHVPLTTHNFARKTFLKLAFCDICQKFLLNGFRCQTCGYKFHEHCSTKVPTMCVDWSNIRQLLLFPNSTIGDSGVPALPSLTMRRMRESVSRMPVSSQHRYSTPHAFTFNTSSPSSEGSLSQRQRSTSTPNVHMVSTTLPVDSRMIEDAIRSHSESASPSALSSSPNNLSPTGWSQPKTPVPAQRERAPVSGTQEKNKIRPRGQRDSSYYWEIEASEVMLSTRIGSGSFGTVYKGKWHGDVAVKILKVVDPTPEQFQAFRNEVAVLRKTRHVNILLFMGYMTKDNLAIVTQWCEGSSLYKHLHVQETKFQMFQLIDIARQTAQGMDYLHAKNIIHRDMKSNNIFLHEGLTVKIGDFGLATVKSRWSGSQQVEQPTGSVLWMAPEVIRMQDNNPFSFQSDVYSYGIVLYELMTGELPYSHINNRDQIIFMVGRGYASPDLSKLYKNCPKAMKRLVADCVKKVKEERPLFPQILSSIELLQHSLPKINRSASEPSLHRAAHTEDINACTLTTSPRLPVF
Tyrosine-protein kinase Yes (Homo sapiens), sequence (P07947 2-543 limits assumed): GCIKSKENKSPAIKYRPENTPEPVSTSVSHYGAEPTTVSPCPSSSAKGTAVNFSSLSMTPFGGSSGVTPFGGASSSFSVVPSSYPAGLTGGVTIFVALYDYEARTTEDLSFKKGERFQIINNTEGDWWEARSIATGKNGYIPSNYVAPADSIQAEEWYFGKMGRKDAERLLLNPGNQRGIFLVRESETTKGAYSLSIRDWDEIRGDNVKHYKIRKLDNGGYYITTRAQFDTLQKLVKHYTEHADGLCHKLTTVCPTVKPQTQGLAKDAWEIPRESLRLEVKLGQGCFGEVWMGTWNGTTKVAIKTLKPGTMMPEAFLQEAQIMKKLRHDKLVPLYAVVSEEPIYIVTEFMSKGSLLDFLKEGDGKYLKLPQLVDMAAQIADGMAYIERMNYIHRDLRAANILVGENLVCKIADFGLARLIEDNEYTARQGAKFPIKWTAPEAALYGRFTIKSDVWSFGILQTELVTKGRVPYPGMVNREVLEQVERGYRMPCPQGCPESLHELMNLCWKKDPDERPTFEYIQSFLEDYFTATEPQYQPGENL
BDNF/NT-3 growth factors receptor (Homo sapiens), sequence (Q16620 32-822 limits assumed): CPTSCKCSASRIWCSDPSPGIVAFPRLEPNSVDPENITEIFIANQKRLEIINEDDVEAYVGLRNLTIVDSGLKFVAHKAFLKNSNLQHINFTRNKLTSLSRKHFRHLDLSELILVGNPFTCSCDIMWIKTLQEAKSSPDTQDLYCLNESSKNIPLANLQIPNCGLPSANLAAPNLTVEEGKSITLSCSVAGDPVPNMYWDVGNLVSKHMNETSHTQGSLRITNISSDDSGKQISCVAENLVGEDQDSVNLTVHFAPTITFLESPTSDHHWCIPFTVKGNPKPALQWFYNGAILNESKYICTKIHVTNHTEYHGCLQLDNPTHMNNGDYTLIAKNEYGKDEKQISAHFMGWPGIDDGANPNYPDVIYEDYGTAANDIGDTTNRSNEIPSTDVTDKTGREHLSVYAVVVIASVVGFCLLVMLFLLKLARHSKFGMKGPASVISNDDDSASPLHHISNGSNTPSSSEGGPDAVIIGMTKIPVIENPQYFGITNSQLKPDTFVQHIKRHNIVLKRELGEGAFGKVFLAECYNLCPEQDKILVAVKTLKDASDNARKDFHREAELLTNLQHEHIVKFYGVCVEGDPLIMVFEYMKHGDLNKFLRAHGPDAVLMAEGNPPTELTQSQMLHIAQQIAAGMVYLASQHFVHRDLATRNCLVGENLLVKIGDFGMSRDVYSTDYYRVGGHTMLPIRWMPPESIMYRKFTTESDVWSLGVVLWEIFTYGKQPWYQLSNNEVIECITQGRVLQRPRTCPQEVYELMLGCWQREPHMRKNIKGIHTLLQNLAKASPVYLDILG

As usually defined, the residual activity is the signal under treatment as a percentage of the control signal. `N#C/C(=C(\N)Sc1ccc(N)cc1)c1ccccc1C(F)(F)F`: the residual activity in test [1] turned out to be 72%; in test [2], 74%; in [3] it was 86%; in test [4], 119%; in [5], 107%; in [6], 95%. Besides, the residual activity is 94% in test [7]; 101% (inactive) in test [8]; 95% in [9]; 101% (inactive) in test [10]; 89% in [11]; 93% (inactive) in [12]. Further, the residual activity in test [13] stood at 89%; in test [14], 107%; in test [15], 101%; in [16], 100%; in test [17], 89%; in test [18], 100%. Also, the residual activity was found to be 76% in test [19] and 66% in test [20].

In the case of `O=Nc1c(-c2c(O)[nH]c3ccccc23)[nH]c2ccccc12`, the residual activity worked out at 0% in test [1]; 45% in test [2]; 11% in test [3]; 93% in test [4]; 59% in test [5]; 55% in [6]. Besides, the residual activity is 12% in test [7]; 71% (inactive) in test [8]; 28% in [9]; 90% (inactive) in [10]; 55% in test [11]; 89% (inactive) in test [12]. For the same compound, the residual activity in test [13] is 60%; in [14], 17%; in test [15], 0%; in [16] it was 79%; in test [17], 81%; in test [18], 37%. Besides, the results for the residual activity in test [19] and in test [20] were 89% and 66%, respectively.

As for `CO[C@H]1[C@@H](OC)C[C@H](C)[C@@H](OC)C2=CC(=O)C=C(NC(=O)/C(C)=C/C=C/[C@H](OC)[C@@H](OC(N)=O)/C(C)=C/[C@@H]1C)C2=O`, the residual activity in [1] stood at 99%; in [2], 89%; in test [3] it was 103%; in test [4] it was 100%; in [5], 95%; in test [6] it was 88%. Besides, the residual activity was 92% in [7]; 108% (inactive) in test [8]; 96% in test [9]; 100% (inactive) in [10]; 90% in test [11]; 112% (inactive) in test [12]. Besides, the residual activity in test [13] came out at 106%; in [14] it was 101%; in test [15] it was 90%; in test [16], 98%; in [17], 108%; in test [18] it was 96%. Further, the residual activity was 93% in [19] and 85% in [20].

For the compound `COc1cc2ncnc(N3CCN(C(=O)Nc4ccc(Oc5ccccc5)cc4)CC3)c2cc1OC`, the residual activity in test [1] came out at 44%; in test [2], 108%; in [3], 119%; in [4], 100%; in test [5], 100%; in [6] it was 97%. For the same compound, the residual activity in [7] was 90%; in test [8] it was 94% (inactive); in test [9], 86%; in test [10], 84% (inactive); in [11] it was 48%; in [12] it was 80% (inactive). The residual activity came out at 58% in test [13]; 103% in test [14]; 105% in test [15]; 102% in test [16]; 105% in test [17]; 144% in [18]. In addition, the residual activity in test [19] came out at 78%; in test [20], 93%.

In the case of `O=c1cc(-c2cccc3c2Sc2ccccc2S3)oc(N2CCOCC2)c1`, the residual activity came to 76% in [1]; 91% in test [2]; 91% in test [3]; 107% in test [4]; 101% in [5]; 94% in test [6]. In addition, the residual activity was 96% in test [7]; 97% (inactive) in test [8]; 97% in test [9]; 103% (inactive) in test [10]; 78% in [11]; 95% (inactive) in test [12]. Further, the residual activity in test [13] was found to be 87%; in [14], 109%; in test [15], 91%; in test [16], 113%; in test [17], 104%; in [18], 99%. Besides, the residual activity in [19] is 96%; in test [20], 55%.

Turning to `CCN(CC)CCCCN1c2ccccc2Oc2ccc(Cl)cc21`, the residual activity is 87% in test [1]; 99% in [2]; 81% in [3]; 116% in test [4]; 96% in test [5]; 111% in [6]. Moreover, the residual activity was 98% in [7]; 126% (inactive) in test [8]; 99% in test [9]; 122% (inactive) in [10]; 89% in test [11]; 126% (inactive) in [12]. In addition, the residual activity in test [13] amounted to 104%; in test [14], 106%; in test [15], 94%; in [16], 113%; in [17], 99%; in test [18], 109%. Also, the residual activity was 93% in [19] and 100% in test [20].
